The values below come from article PMC8159961, “Exploring protein hotspots by optimized fragment pharmacophores” (Nature Communications, 2021).

Holding throughout (assay): primary screen, binary call; higher = more effect of the substance
One assay deals with Factor Xa (bovine, UniProt P00743). On the set-up: screenings were carried out in duplicate in one independent experiment. Conditions: 200 µM. As for the experimental part: Protease inhibitory assays were performed in transparent microtiter plates in a final volume of 200 µL with the use of chromogenic substrates. The reaction rates in the absence and in the presence of the inhibitor were measured; screenings were carried out in duplicate in one independent experiment and Ki values were determined in triplicate in two independent experiments.

The target of the next assay is 5-HT6 receptor (human, UniProt P50406). Set-up: hit call from the mean of at least two separate experiments. Conditions: 10 µM.
The next assay addresses 5-HT7b receptor (human, UniProt P34969). Set-up: hit call from the mean of at least two separate experiments. Conditions: 10 µM.

Unmarked numbers belong to inactive results. The rule behind the calls is not given here.

Chain of Factor Xa (P00743 41-180 limits assumed): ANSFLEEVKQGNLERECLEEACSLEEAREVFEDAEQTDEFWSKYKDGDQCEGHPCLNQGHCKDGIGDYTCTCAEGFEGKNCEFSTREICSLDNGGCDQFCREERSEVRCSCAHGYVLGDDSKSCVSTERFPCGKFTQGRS
Chain of Factor Xa (P00743 234-492 limits assumed): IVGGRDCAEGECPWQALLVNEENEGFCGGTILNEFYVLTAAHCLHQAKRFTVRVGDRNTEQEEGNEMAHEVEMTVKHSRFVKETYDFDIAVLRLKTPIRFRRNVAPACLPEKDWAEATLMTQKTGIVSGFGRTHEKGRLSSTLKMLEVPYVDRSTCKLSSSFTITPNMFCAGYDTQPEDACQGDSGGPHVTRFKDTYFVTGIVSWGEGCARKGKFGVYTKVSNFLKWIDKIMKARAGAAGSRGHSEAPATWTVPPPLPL
Chain of 5-HT6 receptor (P50406 whole entry, looked up): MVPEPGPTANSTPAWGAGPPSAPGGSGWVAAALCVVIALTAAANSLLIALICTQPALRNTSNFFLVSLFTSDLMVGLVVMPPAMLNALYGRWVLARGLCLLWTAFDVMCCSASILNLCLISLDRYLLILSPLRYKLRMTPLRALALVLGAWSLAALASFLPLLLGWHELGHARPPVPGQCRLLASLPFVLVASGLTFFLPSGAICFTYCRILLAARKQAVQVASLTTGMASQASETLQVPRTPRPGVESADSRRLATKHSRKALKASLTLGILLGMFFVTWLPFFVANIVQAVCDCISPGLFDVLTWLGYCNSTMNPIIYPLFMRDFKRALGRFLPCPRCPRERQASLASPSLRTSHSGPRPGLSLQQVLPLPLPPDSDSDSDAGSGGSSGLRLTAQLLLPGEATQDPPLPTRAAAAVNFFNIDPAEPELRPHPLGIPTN
Chain of 5-HT7b receptor (P34969 whole entry, looked up): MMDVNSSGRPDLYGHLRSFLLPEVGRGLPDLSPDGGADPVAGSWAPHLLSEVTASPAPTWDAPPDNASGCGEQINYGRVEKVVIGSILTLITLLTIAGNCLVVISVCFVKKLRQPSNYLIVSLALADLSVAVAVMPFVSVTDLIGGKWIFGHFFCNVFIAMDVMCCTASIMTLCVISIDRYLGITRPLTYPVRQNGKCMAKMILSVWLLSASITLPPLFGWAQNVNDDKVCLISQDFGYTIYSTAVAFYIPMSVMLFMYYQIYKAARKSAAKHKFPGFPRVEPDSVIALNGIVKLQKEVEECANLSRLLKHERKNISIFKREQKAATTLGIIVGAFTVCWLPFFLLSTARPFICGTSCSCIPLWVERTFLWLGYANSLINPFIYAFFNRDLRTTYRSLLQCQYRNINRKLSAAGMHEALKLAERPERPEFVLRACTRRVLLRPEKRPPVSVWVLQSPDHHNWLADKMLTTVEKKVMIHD

Take `CS(=O)(=O)c1ccc(OC(F)(F)F)cc1`: the “Factor Xa” value with Factor Xa was 0. In the assay with 5-HT6 receptor, the 5-HT6 is 0. The 5-HT7 with 5-HT7b receptor is 0.

Regarding `Cc1cc(C)c2c(=O)[nH]n(C)c2n1`, the “Factor Xa” value with Factor Xa is 0. Also, in the assay with 5-HT6 receptor, the 5-HT6 was 0. The 5-HT7 in the assay with 5-HT7b receptor was 0.

Consider `O=C1CNCCN1c1ccccc1`, for which, in the assay with Factor Xa, the “Factor Xa” value is 0. Moreover, the 5-HT6 with 5-HT6 receptor is 0. Further, in the assay with 5-HT7b receptor, the 5-HT7 is 0.

On to `O=C(c1ccccc1)N1CCC(CO)CC1`, for which the “Factor Xa” value with Factor Xa was 0. Also, the 5-HT6 with 5-HT6 receptor is 0. Also, the 5-HT7 with 5-HT7b receptor was 0.

With `O=C(O)c1cnc(-c2ccccc2)s1`, the “Factor Xa” value with Factor Xa was 0. Also, the 5-HT6 with 5-HT6 receptor is 0. Besides, the 5-HT7 with 5-HT7b receptor was 0.

Turning to `C1=C[C@H]2O[C@@H]1c1ccccc12`, in the assay with Factor Xa, the “Factor Xa” value was 0. The 5-HT6 with 5-HT6 receptor is 0. In addition, the 5-HT7 in the assay with 5-HT7b receptor was 0.

Turning to `NCC1(c2ccccc2)CCOCC1`, in the assay with Factor Xa, the “Factor Xa” value is 0. In the assay with 5-HT6 receptor, the 5-HT6 was 0. The 5-HT7 with 5-HT7b receptor is 0.

With `Cn1c(CO)nc2ccccc21`, in the assay with Factor Xa, the “Factor Xa” value is 0. Also, the 5-HT6 with 5-HT6 receptor is 0. For the same molecule, in the assay with 5-HT7b receptor, the 5-HT7 is 0.

In the case of `O=C(O)CC1CCC(=O)N1` (stereo not drawn), the “Factor Xa” value with Factor Xa was 0. Also, the 5-HT6 with 5-HT6 receptor was 0. In the assay with 5-HT7b receptor, the 5-HT7 is 0.

As for `NC(c1ccccc1)c1ccccc1`, in the assay with Factor Xa, the “Factor Xa” value is 0. The 5-HT6 in the assay with 5-HT6 receptor is 0. Also, the 5-HT7 in the assay with 5-HT7b receptor was 0.

As for `Oc1nnc(-c2ccccc2)o1`, in the assay with Factor Xa, the “Factor Xa” value is 0. Besides, the 5-HT6 with 5-HT6 receptor is 0. Also, the 5-HT7 with 5-HT7b receptor was 0.

As for `O=C(CN1CCCC1)c1ccccc1Cl`, in the assay with Factor Xa, the “Factor Xa” value was 0. Moreover, in the assay with 5-HT6 receptor, the 5-HT6 was 0. For the same molecule, the 5-HT7 with 5-HT7b receptor is 0.

`O=C1CCN(c2ccccn2)CC1`: the “Factor Xa” value with Factor Xa is 0. In addition, in the assay with 5-HT6 receptor, the 5-HT6 was 0. Also, the 5-HT7 in the assay with 5-HT7b receptor was 0.

Take `Cc1ccc(CCNc2ccccc2)cn1`: the “Factor Xa” value in the assay with Factor Xa was 0. In addition, in the assay with 5-HT6 receptor, the 5-HT6 is 0. Moreover, the 5-HT7 in the assay with 5-HT7b receptor is 0.

In the case of `CS(=O)(=O)Nc1ccc(C(=O)O)cc1`, the “Factor Xa” value in the assay with Factor Xa was 0. Besides, in the assay with 5-HT6 receptor, the 5-HT6 is 0. In addition, in the assay with 5-HT7b receptor, the 5-HT7 was 0.

Turning to `O=C1CC(CSc2ccc(Cl)cc2)=NN1`, the “Factor Xa” value with Factor Xa is 0. For the same molecule, the 5-HT6 in the assay with 5-HT6 receptor was 0. Further, the 5-HT7 with 5-HT7b receptor is 0.

`O=C(c1ccncc1)N1CCNCC1`: in the assay with Factor Xa, the “Factor Xa” value was 0. The 5-HT6 with 5-HT6 receptor was 0. Further, the 5-HT7 in the assay with 5-HT7b receptor is 0.

Consider `CC(=O)c1ccc2c(c1)CCCN2`, for which the “Factor Xa” value with Factor Xa was 0. The 5-HT6 with 5-HT6 receptor is 0. Further, in the assay with 5-HT7b receptor, the 5-HT7 was 0.

In the case of `COc1cccc(NC2=NCCCCC2)c1`, the “Factor Xa” value with Factor Xa was 0. In addition, the 5-HT6 with 5-HT6 receptor was 0. Moreover, in the assay with 5-HT7b receptor, the 5-HT7 was 0.

Regarding `Nc1ccc(-c2ccccc2)cc1C(=O)O`, the “Factor Xa” value with Factor Xa was 0. In addition, the 5-HT6 with 5-HT6 receptor is 0. In addition, the 5-HT7 with 5-HT7b receptor was 0.

Regarding `N#CC1CCS(=O)(=O)C1` (stereo not drawn), in the assay with Factor Xa, the “Factor Xa” value is 0. The 5-HT6 with 5-HT6 receptor was 0. The 5-HT7 in the assay with 5-HT7b receptor is 0.

On to `CC(=O)c1ccc2c(c1)CNCC2`, for which, in the assay with Factor Xa, the “Factor Xa” value is 0. The 5-HT6 with 5-HT6 receptor is 0. In addition, the 5-HT7 with 5-HT7b receptor is 0.

For the molecule `COC(=O)c1c(C)nc(C2CC2)[nH]c1=O`, in the assay with Factor Xa, the “Factor Xa” value was 0. Moreover, the 5-HT6 with 5-HT6 receptor was 0. The 5-HT7 with 5-HT7b receptor is 0.

Regarding `O=C(O)c1ccc(CN2CCOCC2)cc1`, the “Factor Xa” value with Factor Xa was 0. The 5-HT6 with 5-HT6 receptor is 0. In the assay with 5-HT7b receptor, the 5-HT7 is 0.

On to `Cc1nc(-c2ccccc2)cs1`, for which the “Factor Xa” value with Factor Xa was 0. For the same molecule, the 5-HT6 with 5-HT6 receptor was 1 (active). The 5-HT7 with 5-HT7b receptor was 0.

For the molecule `Brc1ccc(-c2ccon2)cc1`, in the assay with Factor Xa, the “Factor Xa” value was 0. In addition, the 5-HT6 with 5-HT6 receptor is 0. Moreover, the 5-HT7 with 5-HT7b receptor was 0.

Turning to `CC(=O)c1sc(-c2ccc(O)cc2)nc1C`, in the assay with Factor Xa, the “Factor Xa” value is 1 (active). Moreover, the 5-HT6 with 5-HT6 receptor is 1 (active). Also, in the assay with 5-HT7b receptor, the 5-HT7 was 0.

Turning to `O=C1NC(=O)C2(CCc3ccccc32)N1` (stereo not drawn), the “Factor Xa” value in the assay with Factor Xa is 0. In the assay with 5-HT6 receptor, the 5-HT6 was 0. For the same molecule, the 5-HT7 with 5-HT7b receptor is 0.

Consider `c1ccc(Nc2nncs2)cc1`, for which the “Factor Xa” value with Factor Xa was 1 (active). Besides, the 5-HT6 in the assay with 5-HT6 receptor is 0. Also, the 5-HT7 in the assay with 5-HT7b receptor was 0.

On to `CCc1ccc(NC2=NCCCS2)cc1`, for which the “Factor Xa” value with Factor Xa was 0. For the same molecule, the 5-HT6 in the assay with 5-HT6 receptor is 0. Besides, the 5-HT7 with 5-HT7b receptor was 0.

For `O=C1NC(=O)/C(=C\c2cccs2)N1`, the “Factor Xa” value with Factor Xa was 1 (active). Moreover, the 5-HT6 in the assay with 5-HT6 receptor is 0. Besides, the 5-HT7 with 5-HT7b receptor was 0.

For the molecule `Clc1ccc2nnnn2n1`, in the assay with Factor Xa, the “Factor Xa” value is 0. The 5-HT6 with 5-HT6 receptor was 0. Also, the 5-HT7 with 5-HT7b receptor is 0.

For the molecule `O=c1ccc2c([nH]1)CCCC2`, the “Factor Xa” value with Factor Xa is 0. In the assay with 5-HT6 receptor, the 5-HT6 is 0. The 5-HT7 with 5-HT7b receptor is 0.

On to `N#CCCN1CCc2ccccc21`, for which, in the assay with Factor Xa, the “Factor Xa” value is 0. In the assay with 5-HT6 receptor, the 5-HT6 is 0. For the same molecule, the 5-HT7 in the assay with 5-HT7b receptor is 0.

On to `Oc1ccc(C2CCNCC2)cc1`, for which the “Factor Xa” value with Factor Xa is 0. Besides, the 5-HT6 with 5-HT6 receptor was 0. Further, the 5-HT7 in the assay with 5-HT7b receptor was 0.

Turning to `COc1ccccc1CC1CCNCC1.Cl`, in the assay with Factor Xa, the “Factor Xa” value is 1 (active). For the same molecule, the 5-HT6 with 5-HT6 receptor is 1 (active). Also, the 5-HT7 in the assay with 5-HT7b receptor was 1 (active).

As to `Nc1ccc(SC(F)F)cc1`, in the assay with Factor Xa, the “Factor Xa” value was 0. Further, the 5-HT6 with 5-HT6 receptor was 0. The 5-HT7 with 5-HT7b receptor was 0.

For `O=C(NC1CC1)c1ccccc1O`, the “Factor Xa” value with Factor Xa was 0. Moreover, the 5-HT6 with 5-HT6 receptor was 0. In addition, the 5-HT7 with 5-HT7b receptor was 0.

As to `O=C(O)C1CCCN(C(=O)N2CCCC2)C1` (stereo not drawn), the “Factor Xa” value with Factor Xa is 0. For the same molecule, in the assay with 5-HT6 receptor, the 5-HT6 is 0. Further, the 5-HT7 with 5-HT7b receptor was 0.

For `COc1ccc(C2=CCNCC2)cc1`, the “Factor Xa” value with Factor Xa was 0. Besides, the 5-HT6 with 5-HT6 receptor is 0. Moreover, the 5-HT7 with 5-HT7b receptor was 0.

Turning to `Cn1nc(C(F)(F)F)cc1O`, in the assay with Factor Xa, the “Factor Xa” value is 0. In addition, in the assay with 5-HT6 receptor, the 5-HT6 is 0. Further, the 5-HT7 with 5-HT7b receptor is 0.

With `O=c1[nH]ncc2c1oc1ccccc12`, the “Factor Xa” value with Factor Xa was 0. Further, the 5-HT6 with 5-HT6 receptor was 0. In addition, the 5-HT7 with 5-HT7b receptor is 0.

In the case of `Cc1nccn1Cc1cccc(C#N)c1`, the “Factor Xa” value with Factor Xa is 0. Further, the 5-HT6 in the assay with 5-HT6 receptor is 0. In the assay with 5-HT7b receptor, the 5-HT7 is 0.

`CCN(CC)c1cccc(C)c1`: the “Factor Xa” value with Factor Xa is 0. For the same molecule, the 5-HT6 with 5-HT6 receptor was 0. The 5-HT7 with 5-HT7b receptor is 0.

Regarding `O=C(O)C1CCN(c2ncccn2)CC1`, the “Factor Xa” value with Factor Xa was 0. The 5-HT6 with 5-HT6 receptor is 0. Moreover, the 5-HT7 with 5-HT7b receptor was 0.

As to `Oc1ccc(-n2cncn2)cc1`, in the assay with Factor Xa, the “Factor Xa” value was 0. In addition, the 5-HT6 with 5-HT6 receptor was 0. The 5-HT7 in the assay with 5-HT7b receptor was 0.
